The record followed here is PubChem BioAssay (EPA / NIEHS).

Assay [1] is described as follows: ATG_TCF_b_cat_CIS: Attagene CIS-FACTORIAL HepG2 Assay for human T-Cell-Factor with beta-catenin (TCF/b-cat) (AID 2282965). Particulars: HepG2 TCF/beta-catenin cis-reporter transcription, actives raise or lower the signal. A digest of the protocol:
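Measured: reporter mRNA in HepG2 transiently transfected with cis-promoter reporter units, 24 h after chemical addition. Fitting was bidirectional, DMSO as negative control.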

The nature of assay [2]: ATG_TAL_CIS: Attagene CIS-FACTORIAL HepG2 Assay for human TAL Basal Promoter (AID 2282966).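 Note: background control endpoint measuring basal TAL promoter reporter mRNA not a specific factor.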 Particulars: HepG2 Attagene cis-factorial TAL promoter reporter; actives raise or lower the signal. In outline: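 Readout: reporter mRNA, fluorescence by CE. System: HepG2, transient multi-reporter transfection, endogenous TF activity. Exposure: 24 h. Analysis: bidirectional, DMSO-normalized; background control.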

The nature of assay [3]: ATG_TGFb_CIS: Attagene CIS-FACTORIAL HepG2 Assay for human Transforming Growth Factor (TGF) (AID 2282967). Particulars: HepG2 Attagene CIS TGFb reporter, mRNA transcription; actives raise or lower the signal. In outline: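 Bidirectional fitting relative to DMSO gave the endpoint. Underlying data: reporter mRNA from HepG2 cells carrying transiently transfected cis-regulated reporter constructs, harvested 24 h after dosing and analyzed by RT-PCR and capillary electrophoresis.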

Assay [4] is described as follows: ATG_VDRE_CIS: Attagene CIS-FACTORIAL HepG2 Assay for human Vitamin D Receptor Element (VDRE) (AID 2282968). Particulars: HepG2 VDRE cis-reporter transcription, actives raise or lower the signal. A digest of the protocol:
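Reporter mRNA induction, quantified by capillary electrophoresis of fluorescently labelled RT-PCR products, was read 24 h after dosing HepG2 cells carrying transiently transfected cis-regulated reporter units; gain or loss relative to DMSO.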

Assay [5] deals with Nuclear receptor subfamily 1 group I member 3 (Homo sapiens) (UniProt Q14994). In words: ATG_CAR_TRANS: Attagene TRANS-FACTORIAL HepG2 Assay for human Constitutive Androstane Receptor (CAR) (AID 2282969; active = hit-call score of the fitted dose curve at least 0.9, where 1 is the maximum;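 note: activators raise reporter mRNA above DMSO so AC50 marks induction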). As to conditions: HepG2 Attagene TRANS-FACTORIAL CAR reporter. In outline: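 Readout is reporter mRNA induction, quantified by fluorescent primer extension and capillary electrophoresis after RT-PCR. Cells were HepG2 transiently carrying chimeric NR-Gal4 constructs with GAL4-UAS reporters, treated for 24 h; activity scored upward from DMSO.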

The target of assay [6] is Estrogen receptor (Homo sapiens) (UniProt P03372). In words: ATG_ERa_TRANS: Attagene TRANS-FACTORIAL HepG2 Assay for human Estrogen Receptor alpha (ERa) (AID 2282970; active = hit-call score of the fitted dose curve at least 0.9, where 1 is the maximum). As to conditions: HepG2 Attagene TRANS ERa GAL4 reporter, mRNA. In outline:
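Transactivation via ERa-Gal4 chimera in HepG2; 24 hour incubation; reporter mRNA detected by fluorescence RT-PCR and capillary electrophoresis.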

Assay [7] deals with X-box-binding protein 1 (Homo sapiens) (UniProt P17861). Briefly: ATG_Xbp1_CIS: Attagene CIS-FACTORIAL HepG2 Assay for human X-box Binding Protein 1 (XBP1) (AID 2282972). As to conditions: HepG2 XBP1 cis-element reporter, Attagene multiplex; actives raise or lower the signal. In outline:
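HepG2, transient MRTU transfection (cis-promoter driven), 24 h compound exposure. Total RNA → oligo(dT) RT → PCR → 6-FAM labeling → HpaI cut → CE. Bidirectional fit vs DMSO.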

For assay [8], the target named is Steroid hormone receptor ERR1 (Homo sapiens) (UniProt P11474). Briefly: ATG_ERRa_TRANS: Attagene TRANS-FACTORIAL HepG2 Assay for human Estrogen-Related Receptor alpha (ERRa) (AID 2282971; active = hit-call score of the fitted dose curve at least 0.9, where 1 is the maximum). As to conditions: HepG2 Attagene TRANS reporter, ERRa transactivation. In outline: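 HepG2 cells were transiently transfected with multiple GAL4-UAS reporter units, then dosed with compound for 24 h. Total RNA was reverse-transcribed, reporter cDNA PCR-amplified and fluorescently labelled, and fragments resolved by capillary electrophoresis; induction was compared with DMSO.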

A short description of assay [9]: ATG_GAL4_TRANS: Attagene TRANS-FACTORIAL HepG2 Assay for GAL4 (Internal Marker) (AID 2282976; active = hit-call score of the fitted dose curve at least 0.9, where 1 is the maximum). As to conditions: HepG2 Attagene TRANS GAL4 internal marker reporter. A digest of the protocol:
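Fluorescence from capillary electrophoresis of labelled RT-PCR products quantifies reporter mRNA induction after 24 h dosing of HepG2 cells carrying transfected GAL4-UAS reporter transcription units. Vehicle DMSO serves as baseline.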

Assay [10] in a line: ATG_M_19_TRANS: Attagene TRANS-FACTORIAL HepG2 Assay for M19 Transcription Factor (Internal Marker) (AID 2282974; active = hit-call score of the fitted dose curve at least 0.9, where 1 is the maximum). Particulars: HepG2 Attagene TRANS-FACTORIAL M19 internal marker reporter. A digest of the protocol: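 24 h chemical exposure of transiently transfected HepG2 (MRTU library). RNA → oligo(dT) RT → PCR → 6-FAM labelling → HpaI cut → CE fluorescence. Positive-direction fit vs DMSO baseline; background internal-marker readout.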

Broadly, the AC50 is the concentration giving half of the maximal activity seen.

Inconclusive results are not listed. Calls of active or inactive are those of the source. Rule for the calls, unless noted: active = hit-call score of the fitted dose curve at least 0.9, where 1 is the maximum; inactive = score below 0.9.

Sequence of Steroid hormone receptor ERR1 (Homo sapiens) (P11474 whole entry, looked up, the tested form may be a part): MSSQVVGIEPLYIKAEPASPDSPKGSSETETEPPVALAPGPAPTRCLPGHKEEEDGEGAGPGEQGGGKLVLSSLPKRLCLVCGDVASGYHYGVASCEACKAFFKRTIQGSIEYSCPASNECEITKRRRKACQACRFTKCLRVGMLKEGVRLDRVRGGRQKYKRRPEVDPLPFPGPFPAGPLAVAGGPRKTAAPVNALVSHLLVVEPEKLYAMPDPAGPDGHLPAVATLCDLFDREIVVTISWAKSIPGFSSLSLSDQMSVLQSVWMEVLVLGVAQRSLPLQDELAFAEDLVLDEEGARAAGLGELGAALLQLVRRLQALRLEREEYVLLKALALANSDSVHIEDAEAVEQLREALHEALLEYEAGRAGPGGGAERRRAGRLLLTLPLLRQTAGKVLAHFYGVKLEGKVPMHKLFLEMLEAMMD
Sequence of X-box-binding protein 1 (Homo sapiens) (P17861 whole entry, looked up): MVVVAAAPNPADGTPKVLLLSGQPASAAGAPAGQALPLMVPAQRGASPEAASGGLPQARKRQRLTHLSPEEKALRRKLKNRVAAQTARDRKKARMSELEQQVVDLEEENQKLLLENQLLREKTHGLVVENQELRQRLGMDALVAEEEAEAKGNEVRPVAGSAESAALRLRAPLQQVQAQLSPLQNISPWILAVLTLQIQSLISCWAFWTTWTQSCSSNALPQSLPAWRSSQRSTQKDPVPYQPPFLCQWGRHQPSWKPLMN
Sequence of Estrogen receptor (Homo sapiens) (P03372 whole entry, looked up, the tested form may be a part): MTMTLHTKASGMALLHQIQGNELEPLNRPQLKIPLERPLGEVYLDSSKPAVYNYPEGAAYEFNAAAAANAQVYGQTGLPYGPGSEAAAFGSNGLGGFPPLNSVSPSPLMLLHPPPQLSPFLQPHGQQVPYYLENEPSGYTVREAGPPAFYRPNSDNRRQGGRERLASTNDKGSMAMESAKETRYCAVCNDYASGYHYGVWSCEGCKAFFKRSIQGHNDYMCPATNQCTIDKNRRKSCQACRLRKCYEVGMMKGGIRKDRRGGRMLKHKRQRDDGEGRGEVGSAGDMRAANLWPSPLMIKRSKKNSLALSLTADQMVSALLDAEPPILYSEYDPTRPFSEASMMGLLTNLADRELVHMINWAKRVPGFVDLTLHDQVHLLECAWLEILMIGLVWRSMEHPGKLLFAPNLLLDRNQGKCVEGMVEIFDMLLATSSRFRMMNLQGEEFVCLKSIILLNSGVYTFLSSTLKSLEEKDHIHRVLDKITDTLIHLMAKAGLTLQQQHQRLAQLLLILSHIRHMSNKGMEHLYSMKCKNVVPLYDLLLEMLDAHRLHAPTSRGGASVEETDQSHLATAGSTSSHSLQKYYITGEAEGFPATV
Sequence of Nuclear receptor subfamily 1 group I member 3 (Homo sapiens) (Q14994 whole entry, looked up, the tested form may be a part): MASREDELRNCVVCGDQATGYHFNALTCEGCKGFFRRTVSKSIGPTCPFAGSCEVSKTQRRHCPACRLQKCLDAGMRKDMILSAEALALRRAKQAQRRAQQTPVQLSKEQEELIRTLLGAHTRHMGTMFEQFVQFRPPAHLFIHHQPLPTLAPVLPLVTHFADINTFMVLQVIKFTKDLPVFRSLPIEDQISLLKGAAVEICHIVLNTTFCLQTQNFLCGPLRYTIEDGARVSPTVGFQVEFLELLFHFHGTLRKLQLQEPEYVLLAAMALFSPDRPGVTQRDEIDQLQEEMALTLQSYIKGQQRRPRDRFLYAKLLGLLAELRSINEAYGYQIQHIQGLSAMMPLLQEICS

For the molecule `Nc1ccc(Oc2cccc(Oc3ccc(N)cc3)c2)cc1`, the AC50 in assay [1] is 27.4 µM (active); in assay [6], 2.58 µM (active); in assay [7], 42 µM (active). In addition, the molecule was called inactive in assay [2], in [3], in assay [4] and in assay [5].
As to `O=C(Cl)C(F)(F)C(F)(F)C(F)(F)C(F)(F)C(F)(F)C(F)(F)C(F)(F)C(F)(F)F`, the AC50 is 33.4 µM (active) in [1], 52.2 µM (active) in [4] and 25.5 µM (active) in [6]. For the same molecule, the call in [2], in assay [3] and in assay [5] was inactive.
Turning to `O=C(O)C(F)(F)C(F)(F)OC(F)(F)F`, the molecule was classed as inactive in [1], in [2], in assay [3], in assay [4], in assay [5] and in [6]. In addition, the call in assay [8], in assay [7] and in [9] was inactive.
For the molecule `FC(F)(F)C(F)(F)C(F)(F)C(F)(F)C(F)(F)C(F)(F)C(F)(F)C(F)(F)CCS`, the molecule was called inactive in assay [1], in [2], in assay [3], in assay [4], in [5] and in [6]. For the same molecule, the call in assay [8], in [7], in assay [10] and in assay [9] was inactive.
For the molecule `CCN(CC)c1ccc2c(C)cc(=O)oc2c1`, the call in assay [1], in assay [2], in assay [3], in assay [5], in assay [7] and in assay [10] was inactive. The AC50 in [4] is 9.28 µM (active); in assay [6], 25.4 µM (active).
As to `O[Si](c1ccccc1)(c1ccccc1)c1ccccc1`, the molecule was classed as inactive in assay [1], in assay [2], in assay [3], in assay [4], in [5] and in [7]. In addition, the AC50 in assay [6] is 4.11 µM (active).
With `FC(F)(F)C(F)(F)C(F)(F)C(F)(F)C(F)(F)CCI`, the molecule was classed as inactive in [1], in [2], in [3], in [4], in assay [5] and in assay [8]. Moreover, the molecule was called inactive in [7] and in assay [10]. Moreover, the AC50 in [6] is 41 µM (active).
Turning to `CCCCCCCOC(=O)c1ccccc1C(=O)OCCCCCCC`, the molecule was called inactive in [1], in assay [2], in assay [3], in [4], in [5] and in assay [6]. Also, the result in assay [7] was inactive.
As to `C=CC(F)(F)C(F)(F)C(F)(F)C(F)(F)C(F)(F)C(F)(F)C(F)(F)C(F)(F)C=C`, the molecule was called inactive in assay [1], in [2], in assay [3], in [4], in assay [5] and in [8]. For the same molecule, the result in assay [7] and in assay [10] was inactive. In addition, in assay [6], the AC50 is 2.76 µM (active).
In the case of `O=C(O)C(F)(OC(F)(F)C(F)(OC(F)(F)C(F)(OC(F)(F)C(F)(F)C(F)(F)F)C(F)(F)F)C(F)(F)F)C(F)(F)F` (centres undefined), the call in assay [1], in assay [2], in assay [3], in assay [4], in assay [5] and in assay [6] was inactive. The molecule was classed as inactive in [7] and in assay [10].
In the case of `FC1CC(F)(F)C(F)(F)C1(F)F` (centres undefined), the call in assay [1], in [2], in [3], in assay [4], in assay [5] and in [6] was inactive. In addition, the result in assay [7], in [10] and in [9] was inactive.
`C=C(C)C(=O)OCCC(F)(F)C(F)(F)C(F)(F)C(F)(F)C(F)(C(F)(F)F)C(F)(F)F`: the outcome in assay [1], in assay [2], in assay [3], in assay [4], in assay [5] and in assay [7] was inactive. Besides, the molecule was called inactive in [10]. For the same molecule, the AC50 in assay [6] is 7.49 µM (active).
As for `O=C(OCCOCCOCCOC(=O)c1ccccc1)c1ccccc1`, the call in [1], in [2], in [3], in assay [4], in [5] and in assay [7] was inactive. In addition, the molecule was called inactive in [10] and in [9]. Besides, the AC50 in assay [6] is 2 µM (active).
`C=C(C)C(=O)OCC(F)(F)C(F)(F)C(F)(F)C(F)(F)C(F)(F)C(F)(F)C(F)(F)F`: the outcome in assay [1], in assay [2], in assay [3], in [4], in assay [5] and in [7] was inactive. Moreover, the call in assay [10] and in assay [9] was inactive. Moreover, in [6], the AC50 is 10.5 µM (active).
As to `FC(F)(I)C(F)(F)C(F)(F)C(F)(F)I`, the result in [1], in [2], in assay [3], in [4], in [5] and in assay [7] was inactive. In addition, the molecule was classed as inactive in assay [10] and in assay [9]. Further, in assay [6], the AC50 is 0.299 µM (active).
Take `CC/C=C\CCOC(=O)c1ccccc1`: the call in assay [1], in assay [2], in assay [3], in assay [4], in assay [5] and in assay [6] was inactive. Also, the molecule was classed as inactive in assay [7], in assay [10] and in [9].
As for `COC(=O)CCC(F)(F)C(F)(F)C(F)(F)C(F)(F)F`, the result in assay [1], in [2], in [3], in assay [4], in assay [5] and in assay [7] was inactive. Further, the outcome in assay [10] and in assay [9] was inactive. In addition, the AC50 in assay [6] is 5.85 µM (active).
With `O=C(O)C(F)(F)C(F)(F)C(F)(F)C(F)(F)C(F)(F)C(F)(F)C(F)(F)C(F)(F)C(F)(F)C(F)(F)C(F)(F)C(F)(F)F`, the figures for the AC50 in assay [1] and in [3] were 100 µM (active) and 65.5 µM (active), respectively. Also, the call in assay [2], in assay [4], in assay [5], in assay [6], in assay [7] and in assay [10] was inactive. In addition, the molecule was called inactive in assay [9].
Take `C#C[C@]1(O)CC[C@H]2[C@@H]3CCc4cc(OC)ccc4[C@H]3CC[C@@]21C`: the outcome in assay [1], in assay [2], in [5], in assay [7] and in assay [9] was inactive. Moreover, the AC50 in [3] is 139 µM (active); in [4], 0.921 µM (active); in assay [6], 0.00914 µM (active).
Regarding `c1ccc(B(c2ccccc2)c2ccccc2)cc1`, the molecule was classed as inactive in assay [1], in [2], in assay [3], in assay [5], in [10] and in [9]. Also, the concentration at half-maximal activity (AC50) in assay [4] was 20.7 µM (active); in [6] it was 5.7 µM (active); in [7], 31.7 µM (active).
Turning to `CC(C)(C)c1ccc(OC2CCCCC2O)cc1` (centres undefined), the outcome in assay [1], in [2], in assay [3], in [5], in assay [6] and in [7] was inactive. For the same molecule, the molecule was classed as inactive in [10] and in assay [9]. The AC50 in [4] was 26.8 µM (active).
Consider `FC(F)(F)C(F)(F)C(F)(F)C(F)(F)C(F)(F)C(F)(F)C(F)(F)C(F)(F)F`, for which the molecule was classed as inactive in assay [1], in assay [2], in assay [3], in [4], in assay [5] and in assay [6]. The molecule was classed as inactive in assay [7], in assay [10] and in assay [9].
In the case of `FC(F)(F)C(F)(F)CNCC(F)(F)C(F)(F)F`, the result in assay [1], in assay [2], in [3], in assay [4], in assay [5] and in [6] was inactive. Further, the outcome in assay [7], in assay [10] and in assay [9] was inactive.
`C=CC(=O)OCC(F)(F)C(F)(F)C(F)(F)C(F)(F)COC(=O)C=C`: the AC50 is 44.9 µM (active) in assay [1], 50 µM (active) in assay [4], 38.3 µM (active) in [6] and 36.4 µM (active) in assay [7]. Moreover, the molecule was called inactive in assay [2], in [3], in assay [5], in assay [10] and in assay [9].
